# JMJD2A Tudor inh = JMJD2A Tudor domain (human) inhibition; AlphaScreen JMJD2A-Tudor / H3K4me3 peptide binding; actives 4.4% (n = 390,000); Potency, µM (top dose mostly 114 µM), for the others: at the top dose activity change, negative = inhibition, most hits filed as inhibitors; AID 504339; note: % is set by controls: 0 for no effect and ±100 for the full control effect; nearly all actives have a fitted effect of over 50% in size
# Target sequence (O75164 whole entry, looked up, the tested form may be a part): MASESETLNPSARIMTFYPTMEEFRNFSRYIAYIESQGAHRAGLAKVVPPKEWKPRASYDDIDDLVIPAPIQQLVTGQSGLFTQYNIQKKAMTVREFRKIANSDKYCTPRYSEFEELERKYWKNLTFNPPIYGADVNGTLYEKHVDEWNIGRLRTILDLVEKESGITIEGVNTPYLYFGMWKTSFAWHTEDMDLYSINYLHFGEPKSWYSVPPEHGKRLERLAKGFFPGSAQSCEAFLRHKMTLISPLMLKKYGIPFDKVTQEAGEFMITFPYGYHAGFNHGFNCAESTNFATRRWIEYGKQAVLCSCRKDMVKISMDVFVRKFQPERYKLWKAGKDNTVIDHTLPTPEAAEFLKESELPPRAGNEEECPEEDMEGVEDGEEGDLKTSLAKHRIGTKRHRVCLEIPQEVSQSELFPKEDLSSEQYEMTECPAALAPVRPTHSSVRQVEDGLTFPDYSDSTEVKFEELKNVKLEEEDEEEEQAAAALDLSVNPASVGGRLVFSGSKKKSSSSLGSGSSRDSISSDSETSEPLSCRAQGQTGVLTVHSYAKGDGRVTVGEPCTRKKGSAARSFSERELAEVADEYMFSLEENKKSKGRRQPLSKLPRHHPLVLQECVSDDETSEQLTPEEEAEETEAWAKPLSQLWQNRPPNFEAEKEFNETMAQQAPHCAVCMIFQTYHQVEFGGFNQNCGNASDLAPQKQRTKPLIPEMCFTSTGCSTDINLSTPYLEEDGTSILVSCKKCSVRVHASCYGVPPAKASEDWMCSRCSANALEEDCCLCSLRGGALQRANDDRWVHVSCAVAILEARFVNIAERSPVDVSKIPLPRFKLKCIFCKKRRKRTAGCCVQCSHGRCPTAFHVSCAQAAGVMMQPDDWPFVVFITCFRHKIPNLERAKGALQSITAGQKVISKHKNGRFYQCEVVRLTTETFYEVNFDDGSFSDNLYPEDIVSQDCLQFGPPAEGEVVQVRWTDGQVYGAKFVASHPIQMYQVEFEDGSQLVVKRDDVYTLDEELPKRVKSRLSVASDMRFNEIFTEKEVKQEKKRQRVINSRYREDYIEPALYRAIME
# G9a block = inhibitors of human histone lysine methyltransferase G9a. Q96KQ7. G9a H3K9 monomethylation, AlphaScreen, 2 h. Potency, µM (doses to about 102 µM), inactives show at the highest dose activity, negative = inhibition, usual class: inhibitors. actives 8.8% (n = 350,000). AID 504332; note: % is set by controls: 0 for no effect and ±100 for the full control effect; nearly all actives have a fitted effect of over 75% in size
#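 Using a bead-based AlphaScreen, monomethylated H3K9 product from 2 h room-temperature reactions (G9a 20 nM, peptide 500 nM, SAM 20 uM) was detected with 0.5 ug/mL rabbit anti-H3K9me1 antibody.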
# Sfp PPTase inh = blocks B. subtilis Sfp PPTase activity; Biochemical Sfp PPTase activity, qHTS; AID 1490; actives 3.5% (n = 310,000); Potency, µM, for the others: largest response in the series, negative = inhibition, most hits filed as inhibitors; Q9F4F7;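 note: the enzyme is Sfp with the accession as filed and its product quenches rhodamine fluorescence; 0% = enzyme reaction without inhibitor and -100% = no enzyme wells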
#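 Compounds were incubated with enzyme (final 15 nM) for 15 min at room temperature before substrate addition started the reaction. Fluorescence at 525 nm excitation, 598 nm emission was recorded immediately and after 30 minutes.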
# 12-LOX inh = inhibitors of human 12S-lipoxygenase ALOX12. purified 12hLO, xylenol orange hydroperoxide absorbance. AID 1671190. P18054. Potency, µM (doses to about 108 µM), without a hit: at the highest dose activity change, negative = inhibition, hits mostly inhibitors. actives 1.1% (n = 580,000); note: % is set by controls: 0 for no effect and ±100 for the full control effect
#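 Hydroperoxide product was detected by ferrous iron/xylenol orange as the 573 to 405 nm absorbance ratio. Arachidonic acid at 40 uM (final) was turned over for 30 min at room temperature by 150 nM human 12hLO, pH 7.0 Hepes buffer, after 15 min compound preincubation.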
# BAZ2B block = inhibitors of human BAZ2B bromodomain; Potency, µM (series often up to 114 µM), for inactives: at the highest dose activity change, negative = inhibition, most hits filed as inhibitors; AlphaScreen BAZ2B-H3K14Ac peptide displacement; actives 4.4% (n = 360,000); AID 504333; Q9UIF8; note: % is set by controls: 0 for no effect and ±100 for the full control effect; nearly all actives have a fitted effect of over 60% in size
#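 BAZ2B (50 nM) with biotin-H3(5-23)K14Ac peptide (50 nM) in PBS pH 7.4, 0.01% Tween-20, preformed 30 min, then compound 30 min at room temperature; top concentration 110uM. AlphaScreen streptavidin donor/nickel chelate acceptor beads (10 ug/mL final), 20 min dark, signal read.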
# HP1b binding inh = inhibitors of HP1-beta chromodomain binding to methylated histone tails; P83916; AlphaScreen HP1-beta / biotin-H3K9me3 peptide binding; Potency, µM (titrated, usually from 114 µM), for the others: top-dose activity change, negative = inhibition, most hits filed as inhibitors; actives 0.56% (n = 390,000); note: nearly all actives have a fitted effect of over 70% in size
#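 HP1-beta protein (50 nM final) preincubated 30 min at room temperature with biotinylated H3(1-18)K9me3 peptide (50 nM) in PBS pH 7.4, 0.01% Tween-20, then compound added for 30 min. AlphaScreen streptavidin donor/nickel chelate acceptor beads (10 ug/mL final), 30 min dark, luminescence read.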
# * = called active by the depositor; ? = inconclusive; · = not tested or not shown; [ ] = another dose, or the depositor's remark. A selection: hits, their analogues and other compounds. The true share with any hit is near 8.7%. Calls come from the whole dose curve; as a rule, active = well fitted curve in the direction sought with a large enough effect; inconclusive = small, poorly fitted or top-dose-only effect, or another doubt; inactive = no such curve, though single readings can be large; an effect the other way counts as inactive or inconclusive. Potency is the fitted concentration of half-maximal effect.
SMILES,JMJD2A Tudor inh,G9a block,Sfp PPTase inh,12-LOX inh,BAZ2B block,HP1b binding inh
Oc1ccccc1CN1CCC(C(O)(c2ccccc2)c2ccccc2)CC1,?,8.91µM*,-17.2%,-27.4%,-37.6%,?
COCCNC(=S)NNc1cccc(C(=O)O)c1,10µM*,10µM*,7.08µM*,-9.8%,·,?
Cc1cccc(NC(=O)CN(C)C(=O)Cc2cccc(C(F)(F)F)c2)c1C,·,·,·,-7.6%,·,·
COc1ccc(N2CC3CCC(C2)N3Cc2cccc(-c3cccnc3)c2)cc1,·,·,·,8.7%[6.33 µM],·,·
Cc1noc(-c2ccco2)c1C(=O)NCc1ccc(F)cc1F,·,·,·,-29.7%,·,·
O=C(CC12CC3CC(CC(C3)C1)C2)NC(=S)NCc1ccco1,-29.1%,-46.5%,-6.7%,28.2µM*,-22.6%,-10.4%
CCOc1ccc(C2C(C#N)=C(N)N(N(C)C)C3=C2C(=O)CC(C)(C)C3)cc1 (stereo unspecified),-2.8%,35.5µM*,9.5%,0.0%,-2.5%,29.5%
Cc1ccc(NS(=O)(=O)c2ccc(Br)s2)nc1,-19.7%,39.8µM*,?,-3.4%,-31.0%,-14.5%
Cc1cc(C)nc(SCC(=O)NNS(=O)(=O)c2ccc(C#N)cc2)n1,44.7µM*,7.94µM*,·,?,56.2µM*,?
O=C(Cn1cnc2sc(-c3ccccc3)cc2c1=O)NCc1ccco1,3.16µM*,12.6µM*,31.6µM*,0.0%,?,8.91µM*
N#Cc1cc2c(nc1SCC(=O)N1CCCCC1)CCCC2,6.9%,-3.7%[12.7 µM],0.8%,-0.3%,-5.4%,31.0%
Cc1cc(/C=C2\C(=N)N3N=C(CC(=O)N4CCOCC4)SC3=NC2=O)c(C)n1-c1ccccc1,-29.1%,?,13.2%,-6.6%,-38.6%,20.9%
CCOc1ccc2c(n1)CCN(C(=O)c1ccccc1OC)C2,·,·,·,32.7%,·,·
Cc1c(N2C(=O)/C(=C/C3CC=CCC3)SC2=S)c(=O)n(-c2ccccc2)n1C (stereo unspecified),-16.5%,-48.1%[12.7 µM],44.7µM*,-7.6%,?,-22.8%
O=C1CC2CCCC(C1)N2C(=O)c1cccc(Br)c1,·,·,·,-0.6%[176 µM],·,·
COc1ccc(NS(=O)(=O)c2cccc(C(=O)NCc3ccccn3)c2)cc1,-14.9%,21.8%,·,8.6%,4.0%,38.5%
CC(C)(C)c1ccc(Nc2ccc(C(C)(C)C)cc2)cc1,·,·,·,-38.4%,·,·
C/C(=C\C=C(C#N)C#N)c1cc(C#N)c(N)o1,?,20µM*,-7.5%,?,25.1µM*,?
O=C1OC(c2ccccc2)=N/C1=C/c1cccc(OC(=O)c2cccs2)c1,-31.9%,·,·,0.0%,·,1.9%
O=C1c2c(nc(CNCc3cnccn3)n2Cc2ccccc2)NCCN1Cc1cccc(Cl)c1,·,·,·,77.9%,·,·
CC1CCN(CCCCOc2ccc([N+](=O)[O-])cc2)CC1,79.4µM*,11.2µM*,-10.3%,?,-33.2%,5.3%
CC1CCc2onc(C(=O)Nc3ccc(Cl)cc3)c2C1 (stereo unspecified),-2.3%,-11.8%[59 µM],·,2.7%,11.9%[57.1 µM],21.6%
CC(=O)Nc1ccc(S(=O)(=O)Nc2ncccn2)cc1,-16.2%,17.0%[59 µM],6.3%,-18.3%,·,14.0%
Cn1c(=O)c2c(nc(CN3CCN(C(=O)c4ccco4)CC3)n2Cc2ccc(Cl)cc2)n(C)c1=O,7.4%,50.1µM*,1.9%,-8.1%,?,27.3%
Cc1c(Cl)cccc1NC(=O)CNC(=O)CCCc1nc2ccccc2c(=O)[nH]1,-2.8%,44.7µM*,·,?,13.6%,27.1%
Cc1ccc([C@H]2C[C@@H](O)[C@@H](O)[C@@H]2NC2CCOCC2)cc1,·,·,·,14.5%[176 µM],·,·
Cc1ccccc1NC(=O)c1nc(S(C)(=O)=O)ncc1N(Cc1ccco1)Cc1ccco1,·,·,·,-2.2%,·,·

# High-throughput results: PubChem, National Center for Advancing Translational Sciences (NCATS)
